HepG2 tox-1 = HepG2 cytotoxicity, counter-screen for TGF-b inhibitors | 410,000 tested, 0.76% active | HepG2 CAGA-GFP viability, ATP luminescence, 18 h | Potency, µM (top dose mostly 46.1 µM), actives largely listed as cytotoxic
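CellTiter-Glo luminescence gave cytotoxicity after 18 hours at 37 degrees C. The cells were HepG2 CAGA-GFP in 1% FBS DMEM, stimulated with 500 pg/mL TGF-beta after compound addition. %Activity was normalised to no-cell wells (complete cell-killing) and DMSO (no toxicity), and curves were fitted and classified.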
IL1B secr inh = inflammasome signaling inhibition, IL-1 beta readout; 360,000 tested, 4.7% active; activity change, % at 57.5 µM; THP-1 LPS/ATP IL-1B secretion, AlphaLISA, 16 h; stronger effect = lower value; in the data active means activity change below about -50%; inconclusive means mostly about -30% to -49%
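Secreted IL-1B measured by AlphaLISA bead assay after 16 h compound exposure of THP-1 cells; compounds (final up to 57.5 uM) added 1 h before LPS (250 ng/mL) and ATP (1.25 mM) stimulation; lower signal means less secretion.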
TGFb SMAD3 inh = TGF-b pathway inhibition; HepG2 CAGA-GFP TGF-b/SMAD3 reporter, GFP fluorescence, 18 h; TGF-beta stimulated, 500 pg/mL final; Potency, µM (titrated, usually from 46.1 µM), actives largely listed as inhibitors; 410,000 tested, 1.2% active; AID 588855; further: nearly all actives have a fitted effect of over 65% in size
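GFP signal (ex488/em500-530) from TGF-beta-stimulated HEPG2 CAGA-GFP cells, 500 pg/mL final, 18 h at 37 degrees C in DMEM plus 1% FBS, normalized to unstimulated and DMSO-stimulated controls.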
HT1080 IDH1KD tx = toxicity to HT-1080 IDH1 knockdown cells (counter line); HT-1080 IDH1 knockdown viability, ATP luminescence, 48 h; Potency, µM (titrated, usually from 46.1 µM), actives largely listed as cytotoxic; 360,000 tested, 2% active
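Using the IDH1-knockdown HT-1080 line run in the same batch and compound series as the NT line, viability after 48 h at 37 °C was determined by CellTiter-Glo luminescence and expressed as % activity.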
HT1080-NT tox = kills 2HG-producing HT-1080-NT fibrosarcoma cells | Potency, µM (top dose mostly 46.1 µM), actives largely listed as cytotoxic | HT-1080-NT fibrosarcoma viability, CellTiter-Glo ATP luminescence, 48 h | 360,000 tested, 1.6% active;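 further: NT is the 2HG producing partner of a matched IDH1 knockdown line; nearly all actives have a fitted effect of over 55% in size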
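A 48-hour cytotoxicity screen used HT-1080-NT cells plated 2 hours before compound delivery. ATP-based CellTiter-Glo luminescence measured viability, normalized to DMSO and no-cell controls.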
Giardia killer = kills Giardia lamblia. activity change, % at 7.66 µM, hits read low. AID 540267. Giardia lamblia trophozoite viability. 340,000 tested, 0.15% active; in the data active means activity change below about -80%; inconclusive means between about -30% and that limit;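 further: parasites exposed to compound for two days anaerobically before the ATP read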
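Luminescent ATP signal served as the viability read-out, measured 15-30 min after adding ATP detection reagent to trophozoites that had been incubated with compounds for 48 hrs at 37 deg C anaerobically at 100 cells/well.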
TGFb confirm = TGF-b pathway inhibition, cherry-pick retest; shares compounds with TGFb SMAD3 inh; HepG2 CAGA-GFP TGF-b reporter, GFP fluorescence, 18 h; cells stimulated with TGF-beta, 500 pg/mL; Potency, µM (top dose mostly 46.1 µM), actives largely listed as inhibitors; 1,600 tested, 63% active; AID 720534; further: nearly all actives have a fitted effect of over 65% in size
HepG2 tox-2 = HepG2 cytotoxicity, TGF-b inhibitor counterscreen; AID 720535; Potency, µM (highest dose often 46.1 µM), usual class: inhibitors; 1,600 tested, 27% active; HepG2 CAGA-GFP viability, ATP luminescence, 18 h; cells stimulated with TGF-beta, 500 pg/mL; shares compounds with TGFb SMAD3 inh; further: nearly all actives have a fitted effect of over 70% in size
CCL64 TGFb inh = blocks TGF-b signaling in CCL64 reporter cells. shares compounds with TGFb SMAD3 inh. CCL64 CAGA-GFP reporter, TGF-b stimulated, GFP fluorescence, 18 h. Potency, µM (highest dose often 46.1 µM), hits mostly inhibitors. 1,600 tested, 41% active; further: nearly all actives have a fitted effect of over 65% in size
COP TGFb inh = validation of TGF-b inhibitors in HepG2 COP promoter reporter; shares compounds with TGFb SMAD3 inh; HepG2 COP-GFP TGF-b reporter, GFP fluorescence, 18 h; cells stimulated by added recombinant TGF-beta; Potency, µM (top dose mostly 46.1 µM), usual class: inhibitors; 1,600 tested, 3% active; further: nearly all actives have a fitted effect of over 70% in size
Of the large screens only hits and unclear results are named; the others gave an inactive call (follow-up assays come after a bar, where shown). This is a sample that favours compounds with a hit; in the whole collection about 6.5% have one here. Unless noted, the call rests on the fitted dose curve; in most records, active means well fitted curve in the direction sought with a large enough effect; inconclusive means small, poorly fitted or top-dose-only effect, or another doubt; inactive means no such curve, though single readings can be large; an effect the other way counts as inactive or inconclusive.

COc1cc(C2CC(=O)Nc3c2c(C)nn3-c2nncc(-c3ccc(C)cc3)n2)cc(OC)c1OC (stereo unspecified)	TGFb SMAD3 inh inconclusive (no result: IL1B secr inh, HT1080 IDH1KD tx, HT1080-NT tox, Giardia killer)
O=C(/C=C/c1ccc(Cl)cc1)c1ccc([N+](=O)[O-])o1	IL1B secr inh inconclusive, TGFb SMAD3 inh 3.55µM, HT1080 IDH1KD tx 13µM, HT1080-NT tox inconclusive | TGFb confirm 2.91µM | HepG2 tox-2 7.31µM | CCL64 TGFb inh 2.06µM | COP TGFb inh inactive
COC(=O)C1=C(C(=O)OC)[C@@H]2N(Cc3ccccc3)c3ccccc3[C@@]23C[C@@H](C(=O)OC)N(C(=O)C2CCC2)C3=N1	none
CCN(CC)C(=O)c1ccc2nc3ccccc3nc2c1	TGFb SMAD3 inh 10µM | TGFb confirm inconclusive | HepG2 tox-2 11.6µM | CCL64 TGFb inh inactive | COP TGFb inh inactive
Cc1cc(OC(C)C(=O)NC(Cc2c[nH]c3ccc(O)cc23)C(=O)O)c2c(C)c(C)c(=O)oc2c1 (stereo unspecified)	none
CC(=O)Nc1cc(OC(C)=O)c2nonc2c1OC(C)=O	HepG2 tox-1 6.3µM, TGFb SMAD3 inh 2.8µM, HT1080 IDH1KD tx 3.5µM, HT1080-NT tox 6.3µM | TGFb confirm 4.1µM | HepG2 tox-2 7.3µM | CCL64 TGFb inh 21µM | COP TGFb inh 9.2µM
Cc1cccc(N2CCN(C(=O)c3cn(C)c(=O)c4c3c3ccccc3n4C)CC2)c1C	IL1B secr inh inconclusive, TGFb SMAD3 inh 10µM, HT1080 IDH1KD tx 18µM, HT1080-NT tox inconclusive | TGFb confirm inconclusive | HepG2 tox-2 inconclusive | CCL64 TGFb inh 21µM | COP TGFb inh inactive
Cc1ccc(C(=O)Nc2nc(C)c(C(=O)Nc3ccc4c(c3)CCC4)s2)cc1	TGFb SMAD3 inh 11.2µM, HT1080 IDH1KD tx 4.11µM, HT1080-NT tox 2.31µM | TGFb confirm 14.6µM | HepG2 tox-2 inconclusive | CCL64 TGFb inh 8.2µM | COP TGFb inh inactive
O=C(CS(=O)(=O)c1c[nH]c2ccccc12)NC1CCCCC1	none
CC(=O)c1cc2c(cc1NC(=O)C1CC1)OCO2	none
Cc1cc(C)c(C#N)c(Oc2ccccc2)n1	none
CCOC(=O)C1(C)CCCN1C(=O)c1ccccc1OC (stereo unspecified)	none (no result: Giardia killer)
CC(=O)Nc1ccc2c(CSc3nnc(-c4cccnc4)n3-c3ccc(C)cc3C)cc(=O)oc2c1	TGFb SMAD3 inh inconclusive
Cc1cc(C)c(-c2csc(NC(=O)C3=NN(c4ccccc4)C(=O)CC3)n2)c(C)c1	TGFb SMAD3 inh inconclusive | TGFb confirm 6.51µM | HepG2 tox-2 inactive | CCL64 TGFb inh inactive | COP TGFb inh inactive
Cc1ccc(S(=O)(=O)N2CC=C(c3ccc(F)cc3)CC2)cc1	TGFb SMAD3 inh 3.16µM | TGFb confirm inconclusive | HepG2 tox-2 inactive | CCL64 TGFb inh inactive | COP TGFb inh inactive
Cc1c(C(=O)OCC(C)C)[nH]c2c1C(=O)CC(c1ccco1)C2 (stereo unspecified)	TGFb SMAD3 inh inconclusive, HT1080 IDH1KD tx 1.2µM, HT1080-NT tox 1.5µM | TGFb confirm 9.2µM | HepG2 tox-2 inactive | CCL64 TGFb inh 8.2µM | COP TGFb inh inactive
Cc1ccc(NC(=O)c2cc(C(=O)c3cc(Cl)ccc3O)cn(-c3ccc(C)cc3)c2=O)cc1	TGFb SMAD3 inh 7.9µM | TGFb confirm inconclusive | HepG2 tox-2 inconclusive | CCL64 TGFb inh inconclusive | COP TGFb inh inactive
CC(C)(C)c1ccccc1NC(=O)Nc1nc(C(N)c2ccccc2Cl)cs1 (stereo unspecified)	TGFb SMAD3 inh inconclusive, HT1080 IDH1KD tx inconclusive, HT1080-NT tox inconclusive (no result: Giardia killer)
COC(=O)c1cc(Cl)c(NC(=O)C(C)C)cc1OC	none
O=C(CCC(=O)N1CCN(S(=O)(=O)c2ccc3ccccc3c2)CC1)Nc1cc(Cl)cc(Cl)c1	IL1B secr inh -53.1, TGFb SMAD3 inh 7.08µM | TGFb confirm inconclusive | HepG2 tox-2 inactive | CCL64 TGFb inh inactive | COP TGFb inh inactive
C/C(=N\Nc1ccc([N+](=O)[O-])cc1)c1ccc(N)cc1	HT1080-NT tox inconclusive
CCN(CC)C(=O)[C@H]1CC(CC(=O)NCc2cccc(C(F)(F)F)c2)C(=O)N2CCc3c([nH]c4ccc(OC)cc34)[C@]12C (stereo partly specified)	TGFb SMAD3 inh 8.91µM | TGFb confirm 32.6µM | HepG2 tox-2 inactive | CCL64 TGFb inh inconclusive | COP TGFb inh inactive
COc1ccc2[nH]c3c(c2c1)CCN1C(=O)C(CC(=O)NCCC2=CCCCC2)C[C@H](C(=O)N2CCCCC2)[C@@]31C (stereo partly specified)	IL1B secr inh -52.0, TGFb SMAD3 inh 7.94µM, Giardia killer inconclusive | TGFb confirm inconclusive | HepG2 tox-2 inactive | CCL64 TGFb inh inactive | COP TGFb inh inactive
COC(=O)CN(c1ccc(OC)c(OC)c1)S(C)(=O)=O	none
CCCC(=O)NC(c1ccc(Cl)cc1)c1ccc2cccnc2c1O (stereo unspecified)	TGFb SMAD3 inh inconclusive, HT1080 IDH1KD tx inconclusive, HT1080-NT tox inconclusive | TGFb confirm inconclusive | HepG2 tox-2 inconclusive | CCL64 TGFb inh 5.2µM | COP TGFb inh inactive
O=C(/C=C/c1ccc(O)cc1)c1ccccc1	IL1B secr inh inconclusive
Cc1occc1C(=O)N1CCN(S(=O)(=O)c2ccc(F)cc2)CC1	none
CCOC(=O)N1CCN(C(=O)COc2cccc3c2CCN(Cc2cccc(C)c2)C3=O)CC1	TGFb SMAD3 inh inconclusive | TGFb confirm inconclusive | HepG2 tox-2 inactive | CCL64 TGFb inh inconclusive | COP TGFb inh inactive
COc1ccc(CN2CCN(c3ncnc4scc(-c5ccc(F)cc5)c34)CC2)cc1	IL1B secr inh inconclusive, TGFb SMAD3 inh 11.2µM | TGFb confirm 20.6µM | HepG2 tox-2 inconclusive | CCL64 TGFb inh inconclusive | COP TGFb inh inactive

Bioassay records: PubChem, National Center for Advancing Translational Sciences (NCATS)
